Our source for the growth values is PubChem BioAssay (NCI).

About 83,000 compounds went through this panel and 20% of them were active in at least one assay; those are over-represented in the sample as a whole.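 The endpoint reported here, percent growth, reads 100 for growth as untreated, 0 for no net growth and -100 for all cells dead.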 Calls of active or inactive are those of the source. How the source made its calls: active means growth percent below 10; inactive means the rest.

For the test, the system named is MOLT-4 leukemia. Put plainly: NCI-60 one-dose screen, 48 h (100 = growth as untreated, 0 = no growth, -100 = all killed). The following applies: 10 µM unless noted.
Take `Cc1cc2c(-c3nc4ccccc4n3C)c(O)c(O)cc2c(O)c1-c1c(C)cc2c(-c3nc4ccccc4n3C)c(O)c(O)cc2c1O`: the growth was 26.7% (inactive).

In the case of `COc1ccc2sc(-n3nc4nc5n(c(=O)c4c3N)-c3ccccc3Sc3ccccc3-5)nc2c1`, the growth was 49.4% (inactive).

For `CC(=O)Nc1ccc(C(=O)/C=C/c2ccc(N(C)C)cc2)cc1`, the growth is 99.2% (inactive).

Regarding `CCCC(=O)NNc1[nH]c(-c2ccc(OC)cc2)cc1C(=O)OCC`, the growth was 3.23% (active).

As for `O=C(/C(Br)=C/c1ccccc1)c1ccccc1`, the growth is -25.2% (active).

For the molecule `C/C=C(/C)C(=O)OC1C=C(CO)C(=O)C(OC(=O)C(C)(O)C(C)Cl)C1C(C)C` (stereo not given), the growth is 0.566% (active).

For the molecule `CC([C@H]1CC=C2C3CCC4=C[C@@H](N(C)C)CC[C@]4(C)C3CC[C@@]21C)N(C)C` (stereo not given in full), the growth was 73.5% (inactive).

Consider `COc1ccc(/C=C2\SC(=O)N(Cc3cc(=O)oc4ccc(OC)cc34)C2=O)cc1`, for which the growth was 85.1% (inactive).

With `CCCCCCCCCCCCCCCC[n+]1cccc(C#N)c1`, the growth is -13.3% (active).

Take `COc1ccc2cnc(N)c(C#Cc3cc(C(=O)Nc4ccc(CN5CCN(C)CC5)c(C(F)(F)F)c4)cnc3C)c2c1`: the growth is 23.7% (inactive).

Consider `CCCCCc1ccnc(CC(=O)c2ccc(OC)cc2)c1`, for which the growth is 98.7% (inactive).

Turning to `CCCCCCCCCCCCCCCCCC1=NCCN1CS(=O)(=O)O`, the growth is 12.3% (inactive).

Turning to `COc1ccc(OC)c(Cn2cc3c(c2)-c2oncc2CC3)c1`, the growth was 28.7% (inactive).

As to `CC1Cc2cc(F)ccc2-n2cccc21` (stereo not given), the growth was 113% (inactive).

For `CC/C(=N\Nc1nc2ccccc2n1C)c1ccccn1`, the growth is 1.52% (active).

As to `O=C(CN1C(=O)NC(c2ccccc2)(c2ccccc2)C1=O)c1ccc(N2CCCC2)cc1`, the growth was 70.5% (inactive).

Turning to `COc1ccc(-c2nc(N)n(C(=S)Nc3ccccc3)n2)cc1`, the growth was 98.5% (inactive).

On to `Cc1sc(NC(=O)c2ccc(C(C)(C)C)cc2)c(C(=O)O)c1C`, for which the growth was 50.3% (inactive).

Regarding `C#CCCCCCCC[C@@H]1OC(=O)[C@H]([C@@H](C)CC)NC(=O)[C@H]([C@@H](C)CC)NC(=O)CC(=O)[C@@H]1C`, the growth was 80.3% (inactive).

On to `CCOC1=C(Cl)C(=O)C(OCC)=C(Cl)C1=O`, for which the growth was 88.1% (inactive).

Regarding `Cc1ccc(CC(=O)O)c(C)c1`, the growth was 105% (inactive).

As to `O=C1C(=O)c2ccccc2C(O)=C1CCCc1ccc(Oc2ccccc2)cc1`, the growth is 50.3% (inactive).

Take `CCOc1ccc2nc3ccc(Cl)cc3nc2c1`: the growth is 50.8% (inactive).

On to `CC[n+]1c(C)ccc2cc(C)ccc21`, for which the growth is 89.9% (inactive).

For `COC(=O)/C(Br)=C/c1c[nH]c2ccc(Br)cc12`, the growth is 52.8% (inactive).

For `CC(=O)c1ccc2c(c1)c1ccccc1n2C`, the growth was 82% (inactive).

With `Cc1ccc([C@@H]2C[C@H](O)Cc3ccccc3N2)s1`, the growth was 95.7% (inactive).

Take `COC(=O)/C=C/c1cc(O)c2oc(-c3ccc(O)c(O)c3)c(C(=O)OC)c2c1`: the growth was 19.2% (inactive).

For `CCc1c(C)c2ccc(OCC(=O)N=Nc3c(O)[nH]c4ccccc34)c(C)c2oc1=O`, the growth is 8.66% (active).

For `CC1=C(C)C[C@]2(C(=O)O[C@H]3CCCC[C@@H]32)[S@](=O)C1`, the growth is 105% (inactive).

As to `CCOC(=O)C1=NN(c2ccccc2)C2=NC(=O)/C(=C\c3cn(-c4ccccc4)nc3-c3cc4ccccc4o3)C(=O)N12`, the growth was 96.3% (inactive).

As to `COc1cc2c(/C=C3\C(=O)Nc4ccc(Br)cc43)c(Cl)n(C)c2cc1C`, the growth is 4.36% (active).

As to `COc1cc2c(cc1OC)C(Cc1cc(OC)c(OC)cc1[N+](=O)[O-])=NCC2`, the growth is 92.4% (inactive).

Turning to `COc1ccc(-c2nc(SCC(C)C)nc(Nc3ccc([N+](=O)[O-])cc3)c2C#N)cc1`, the growth is 92.2% (inactive).

For `O=C(/C=C/c1c[nH]c2ccccc12)c1cc2ccccc2o1`, the growth is 75.3% (inactive).

With `O=C(CBr)OCc1ccc([N+](=O)[O-])o1`, the growth is 95.6% (inactive).

Consider `C/C=C(/C)C(=O)OC1C=C(CO)C(=O)C(OC(=O)C2(C)OC2C)C1C(C)C` (stereo not given), for which the growth is -3.66% (active).

Turning to `O=C(Nc1ccc(Cl)c(Cl)c1)O/N=C\c1c(Cl)ccc([N+](=O)[O-])c1Cl`, the growth was -32.9% (active).

With `Oc1ccc(CN(Cc2ccc(C(F)(F)F)cc2)Cc2ccc(O)c3ncccc23)c2cccnc12`, the growth was 10.4% (inactive).

Turning to `COc1cc(-c2nc(/C=C3/C(=O)Nc4ccccc43)c3ccccn23)cc(OC)c1OC`, the growth is 62.8% (inactive).
